Targets with a hit are over-represented here; the source holds about 8,800 in all. About 0.5% of all pairs of compound and target were hits. Unmarked numbers belong to inactive results.

Here are results for 15 targets from the supplement of paper PMC10849652.

What all share (test): log2 fold change, soluble protein after heating vs DMSO (PISA); higher = thermal stabilisation; K562 lysate, 10 uM; active = over 0.2 and 3.5 SD of the protein, either way, in both replicates (recomputed)
Compound in one test: CS(=O)(=O)CCNCc1ccc(-c2ccc3ncnc(Nc4ccc(OCc5cccc(F)c5)c(Cl)c4)c3c2)o1 [lapatinib]
Put shortly:
(§1)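 To prepare the extract, K562 pellets were dounce-homogenised in PBS pH 7.4 with 1 mM MgCl2, giving crude material at 1 mg/mL protein. This was treated with 10 μM compound for 30 min, then heated in aliquots for 3 min over 48°C-58°C before pooling and addition of NP-40 to 0.5% at 4°C. Centrifugation at 21,000xg for 90 min left soluble protein in the supernatant, which TMTpro 16plex LC-MS/MS quantified with equalised channel sums. Results are log-two fold changes in thermal stability compared with solvent controls, from duplicates.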

Compound in a further test: CS(=O)(=O)N1CCN(Cc2cc3nc(-c4cccc5[nH]ncc45)nc(N4CCOCC4)c3s2)CC1 [pictilisib]
Put shortly:
as §1

Compound in a further test: C[C@@H](Oc1cc(-c2cnn(C3CCNCC3)c2)cnc1N)c1c(Cl)ccc(F)c1Cl [crizotinib]
The method in brief:
as §1

Compound in test [1]: C[C@H](C1=CC=C(C=C1)C(=O)NC2=C3C=CNC3=NC=C2)N
The method in brief: as §1

Compound in the next test: C[C@H](Nc1ncnc2nc[nH]c12)c1cc2cccc(Cl)c2c(=O)n1-c1ccccc1 [duvelisib]
The method in brief: as §1

Compound in a further test: Cc1cc(Nc2cc(CN3CCOCC3)c3nc(C)c(Cc4ccc(Cl)cc4F)n3n2)n[nH]1 [gandotinib]
Put shortly: as §1

Compound in the next test: Cc1cc(Nc2cc(N3CCN(C)CC3)nc(Sc3ccc(NC(=O)C4CC4)cc3)n2)n[nH]1 [tozasertib]
The method in brief:
as §1

Compound in the next test: Cc1ccc(-n2nc(C(C)(C)C)cc2NC(=O)Nc2ccc(OCCN3CCOCC3)c3ccccc23)cc1 [doramapimod]
The method in brief: as §1

Compound in a further test: Cc1ccc(NC(=O)c2ccc(CN3CC[C@H](N(C)C)C3)c(C(F)(F)F)c2)cc1Nc1nccc(-c2cncnc2)n1 [bafetinib]
The method in brief:
as §1

Compound in test [2]: Cc1cccc(CC(=O)N2CCc3c2ccc(-c2cn(C)c4ncnc(N)c24)c3F)n1
The method in brief: as §1

UniProt Q96Q05, sequence (Q96Q05 whole entry, looked up): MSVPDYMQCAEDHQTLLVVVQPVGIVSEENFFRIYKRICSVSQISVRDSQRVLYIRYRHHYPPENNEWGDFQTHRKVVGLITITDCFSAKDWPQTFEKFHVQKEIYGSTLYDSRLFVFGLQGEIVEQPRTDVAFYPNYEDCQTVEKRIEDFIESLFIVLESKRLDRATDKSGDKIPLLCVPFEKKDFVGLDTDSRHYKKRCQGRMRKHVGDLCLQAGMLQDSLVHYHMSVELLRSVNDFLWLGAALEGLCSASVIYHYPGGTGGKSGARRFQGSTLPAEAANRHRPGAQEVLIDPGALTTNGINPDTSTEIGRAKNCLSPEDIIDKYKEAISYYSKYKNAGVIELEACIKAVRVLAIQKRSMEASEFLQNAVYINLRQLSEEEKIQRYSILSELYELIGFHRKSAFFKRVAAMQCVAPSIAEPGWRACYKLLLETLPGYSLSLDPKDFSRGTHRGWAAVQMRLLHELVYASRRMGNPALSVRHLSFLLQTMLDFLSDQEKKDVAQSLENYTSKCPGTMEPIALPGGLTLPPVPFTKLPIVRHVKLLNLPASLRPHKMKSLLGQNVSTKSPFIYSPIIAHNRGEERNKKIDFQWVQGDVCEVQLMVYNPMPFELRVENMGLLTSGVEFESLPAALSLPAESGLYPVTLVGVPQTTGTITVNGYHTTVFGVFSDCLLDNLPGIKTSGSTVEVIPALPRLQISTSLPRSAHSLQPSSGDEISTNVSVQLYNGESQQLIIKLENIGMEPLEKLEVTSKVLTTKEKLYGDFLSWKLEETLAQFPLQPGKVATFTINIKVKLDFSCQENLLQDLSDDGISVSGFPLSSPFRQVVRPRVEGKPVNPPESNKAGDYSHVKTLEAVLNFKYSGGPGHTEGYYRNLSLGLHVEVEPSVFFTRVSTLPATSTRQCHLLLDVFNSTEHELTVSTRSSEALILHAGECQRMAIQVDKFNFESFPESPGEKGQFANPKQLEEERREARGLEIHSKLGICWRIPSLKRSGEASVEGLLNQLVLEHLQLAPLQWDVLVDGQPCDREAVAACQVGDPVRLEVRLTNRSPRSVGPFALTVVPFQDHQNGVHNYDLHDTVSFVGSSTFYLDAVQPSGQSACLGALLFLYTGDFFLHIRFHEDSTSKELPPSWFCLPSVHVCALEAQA
UniProt Q8N0Z6, sequence (Q8N0Z6 whole entry, looked up): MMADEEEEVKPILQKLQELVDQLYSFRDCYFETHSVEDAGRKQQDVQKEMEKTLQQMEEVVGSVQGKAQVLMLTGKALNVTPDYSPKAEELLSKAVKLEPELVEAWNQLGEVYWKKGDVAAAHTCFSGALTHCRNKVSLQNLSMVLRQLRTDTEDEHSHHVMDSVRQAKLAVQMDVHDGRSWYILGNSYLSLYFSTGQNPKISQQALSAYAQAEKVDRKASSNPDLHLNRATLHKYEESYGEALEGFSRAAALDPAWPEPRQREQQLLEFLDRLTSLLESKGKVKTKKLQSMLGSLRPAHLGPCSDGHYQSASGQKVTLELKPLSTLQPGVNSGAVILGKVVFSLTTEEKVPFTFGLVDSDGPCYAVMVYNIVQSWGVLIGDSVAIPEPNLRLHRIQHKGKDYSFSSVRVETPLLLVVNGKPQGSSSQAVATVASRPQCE
UniProt Q9Y5K5, sequence (Q9Y5K5 whole entry, looked up): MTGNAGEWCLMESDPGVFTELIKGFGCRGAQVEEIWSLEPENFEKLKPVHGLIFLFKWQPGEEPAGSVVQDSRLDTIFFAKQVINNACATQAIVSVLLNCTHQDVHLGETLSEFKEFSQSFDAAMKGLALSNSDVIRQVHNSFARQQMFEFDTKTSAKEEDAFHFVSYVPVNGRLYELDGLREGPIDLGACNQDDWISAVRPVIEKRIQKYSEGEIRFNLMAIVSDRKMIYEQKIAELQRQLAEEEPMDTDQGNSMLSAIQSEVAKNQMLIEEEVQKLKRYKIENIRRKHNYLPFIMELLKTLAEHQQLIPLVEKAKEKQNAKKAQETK
UniProt Q96LJ8, sequence (Q96LJ8 whole entry, looked up): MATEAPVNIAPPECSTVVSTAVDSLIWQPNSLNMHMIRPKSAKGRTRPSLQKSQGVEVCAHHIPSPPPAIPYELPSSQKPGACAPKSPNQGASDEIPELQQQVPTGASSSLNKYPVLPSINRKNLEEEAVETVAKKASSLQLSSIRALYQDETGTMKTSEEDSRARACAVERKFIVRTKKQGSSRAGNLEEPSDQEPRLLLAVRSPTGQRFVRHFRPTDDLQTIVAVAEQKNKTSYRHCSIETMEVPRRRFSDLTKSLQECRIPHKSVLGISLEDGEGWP
UniProt Q8WUH2, sequence (Q8WUH2 whole entry, looked up): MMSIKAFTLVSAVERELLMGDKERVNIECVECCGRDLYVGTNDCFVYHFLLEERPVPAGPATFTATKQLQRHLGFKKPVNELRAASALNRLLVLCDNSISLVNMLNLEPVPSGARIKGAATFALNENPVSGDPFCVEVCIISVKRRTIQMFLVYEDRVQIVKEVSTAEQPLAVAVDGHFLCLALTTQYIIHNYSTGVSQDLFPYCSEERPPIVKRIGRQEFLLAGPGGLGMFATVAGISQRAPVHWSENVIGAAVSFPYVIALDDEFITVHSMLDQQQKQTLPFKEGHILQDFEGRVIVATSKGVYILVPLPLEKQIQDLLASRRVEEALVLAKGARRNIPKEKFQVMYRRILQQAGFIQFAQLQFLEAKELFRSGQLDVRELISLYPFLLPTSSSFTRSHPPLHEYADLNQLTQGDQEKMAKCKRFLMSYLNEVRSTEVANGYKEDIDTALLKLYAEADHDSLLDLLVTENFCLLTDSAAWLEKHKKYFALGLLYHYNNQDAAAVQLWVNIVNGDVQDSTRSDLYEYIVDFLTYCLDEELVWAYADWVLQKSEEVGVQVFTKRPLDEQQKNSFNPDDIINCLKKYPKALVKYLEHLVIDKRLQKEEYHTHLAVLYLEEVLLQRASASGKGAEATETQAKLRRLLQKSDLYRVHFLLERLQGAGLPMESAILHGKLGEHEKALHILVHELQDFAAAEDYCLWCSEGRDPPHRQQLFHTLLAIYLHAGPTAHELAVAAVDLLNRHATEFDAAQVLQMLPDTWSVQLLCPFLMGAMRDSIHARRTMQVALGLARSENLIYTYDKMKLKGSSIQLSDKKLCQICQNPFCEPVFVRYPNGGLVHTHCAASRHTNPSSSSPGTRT
UniProt O60701, sequence (O60701 whole entry, looked up): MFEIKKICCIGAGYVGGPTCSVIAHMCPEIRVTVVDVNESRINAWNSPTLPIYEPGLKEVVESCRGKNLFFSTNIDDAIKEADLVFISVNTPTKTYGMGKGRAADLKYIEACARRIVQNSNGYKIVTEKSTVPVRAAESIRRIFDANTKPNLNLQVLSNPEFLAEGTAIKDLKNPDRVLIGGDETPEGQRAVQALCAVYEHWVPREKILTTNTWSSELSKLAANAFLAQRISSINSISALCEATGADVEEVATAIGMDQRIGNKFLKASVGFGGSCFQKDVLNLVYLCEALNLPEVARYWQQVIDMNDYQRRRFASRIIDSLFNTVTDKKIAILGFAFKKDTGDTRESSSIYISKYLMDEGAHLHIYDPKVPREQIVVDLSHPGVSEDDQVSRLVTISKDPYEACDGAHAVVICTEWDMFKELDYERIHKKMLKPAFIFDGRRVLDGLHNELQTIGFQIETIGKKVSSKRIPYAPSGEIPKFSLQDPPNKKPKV
UniProt Q9UNS1, sequence (Q9UNS1 whole entry, looked up): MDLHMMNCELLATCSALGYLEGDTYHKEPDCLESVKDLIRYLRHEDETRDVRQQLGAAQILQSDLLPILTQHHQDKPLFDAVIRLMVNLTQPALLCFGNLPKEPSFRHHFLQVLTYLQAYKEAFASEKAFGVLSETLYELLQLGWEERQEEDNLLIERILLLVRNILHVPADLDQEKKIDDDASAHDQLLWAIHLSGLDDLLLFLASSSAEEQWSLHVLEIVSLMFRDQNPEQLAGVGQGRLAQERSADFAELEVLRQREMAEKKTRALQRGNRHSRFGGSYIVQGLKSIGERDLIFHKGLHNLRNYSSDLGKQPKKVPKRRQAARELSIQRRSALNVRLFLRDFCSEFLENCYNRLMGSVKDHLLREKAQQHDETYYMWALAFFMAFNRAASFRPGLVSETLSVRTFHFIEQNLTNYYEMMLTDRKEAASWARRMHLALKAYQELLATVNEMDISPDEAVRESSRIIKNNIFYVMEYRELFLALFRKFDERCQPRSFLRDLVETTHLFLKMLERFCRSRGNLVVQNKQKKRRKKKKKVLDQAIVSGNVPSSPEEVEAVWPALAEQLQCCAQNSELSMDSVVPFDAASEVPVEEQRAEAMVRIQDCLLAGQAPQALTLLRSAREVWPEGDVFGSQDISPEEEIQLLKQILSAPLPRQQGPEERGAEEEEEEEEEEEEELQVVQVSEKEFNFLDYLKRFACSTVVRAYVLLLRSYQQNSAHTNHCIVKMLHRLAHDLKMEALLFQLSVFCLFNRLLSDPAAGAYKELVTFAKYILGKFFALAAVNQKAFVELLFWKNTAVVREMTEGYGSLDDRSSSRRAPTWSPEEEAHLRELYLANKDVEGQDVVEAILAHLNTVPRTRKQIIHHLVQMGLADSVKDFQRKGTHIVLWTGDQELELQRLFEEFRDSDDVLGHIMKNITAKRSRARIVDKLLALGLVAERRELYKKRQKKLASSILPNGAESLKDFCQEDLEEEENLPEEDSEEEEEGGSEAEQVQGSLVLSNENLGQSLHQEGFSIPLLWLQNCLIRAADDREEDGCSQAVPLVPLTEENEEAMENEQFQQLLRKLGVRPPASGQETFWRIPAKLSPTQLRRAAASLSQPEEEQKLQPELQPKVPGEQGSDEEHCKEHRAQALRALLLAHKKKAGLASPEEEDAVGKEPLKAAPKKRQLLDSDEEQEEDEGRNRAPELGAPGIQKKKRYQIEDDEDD
UniProt P67936, sequence (P67936 whole entry, looked up): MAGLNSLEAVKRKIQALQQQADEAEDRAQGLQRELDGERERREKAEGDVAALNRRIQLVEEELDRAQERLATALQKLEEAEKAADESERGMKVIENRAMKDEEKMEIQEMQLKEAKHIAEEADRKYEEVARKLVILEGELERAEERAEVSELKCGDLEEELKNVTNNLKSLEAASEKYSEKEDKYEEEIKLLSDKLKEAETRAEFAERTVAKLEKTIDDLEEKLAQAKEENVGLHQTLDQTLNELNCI

On to TUBB3 (UniProt Q13509), for which the log2 fold change with lapatinib was 0.015; with pictilisib, 0.032; in the test with crizotinib, -0.027; in test [1] it was 0.018; with duvelisib it was 0.026; with gandotinib, 0.02. Further, the log2 fold change with tozasertib is 0.001; with doramapimod, -0.005; with bafetinib, 0.021; in [2], 0.001.

As for TPM3 (UniProt P06753), the log2 fold change is 0.014 with lapatinib; 0.005 with pictilisib; 0.022 with crizotinib; 0.123 in [1]; 0.009 in the test with duvelisib; -0.039 with gandotinib. In addition, the log2 fold change is -0.003 with tozasertib, -0.022 in the test with doramapimod, 0.052 with bafetinib and -0.088 in [2].

In the case of UCHL5 isoform 3 (UniProt Q9Y5K5), the log2 fold change in the test with lapatinib is 0.042; with pictilisib it was -0.029; with crizotinib it was 0.022; in test [1], 0.121; with duvelisib it was -0.01; in the test with gandotinib, -0.044. In addition, the log2 fold change was -0.007 in the test with tozasertib, -0.015 with doramapimod, -0.019 with bafetinib and -0.02 in [2].

In the case of UBXN10 (UniProt Q96LJ8), the log2 fold change in the test with lapatinib was -0.041; with pictilisib, 0.006; with crizotinib, 0.02; in test [1] it was -0.001; with duvelisib, 0.035; with gandotinib, 0.06. The log2 fold change with tozasertib was 0.006; in the test with doramapimod, -0.003; with bafetinib, -0.081; in test [2] it was -0.065.

Turning to TPM4 isoform 2 (UniProt P67936), the log2 fold change in the test with lapatinib is 0.007; in the test with pictilisib, 0; in the test with crizotinib, 0.091; in [1] it was 0.329 (active); with duvelisib, 0.011; with gandotinib it was -0.138. Moreover, the log2 fold change is -0.027 with tozasertib, 0.002 in the test with doramapimod, 0.075 with bafetinib and -0.164 in [2].

On to UGDH (UniProt O60701), for which the log2 fold change in the test with lapatinib is 0.009; with pictilisib it was -0.021; with crizotinib, -0.015; in test [1] it was 0.037; with duvelisib, -0.063; in the test with gandotinib it was -0.067. Further, the log2 fold change with tozasertib was -0.073; in the test with doramapimod it was -0.053; with bafetinib, -0.019; in test [2], -0.022.

Turning to TPM4 (UniProt P67936), the log2 fold change with lapatinib was -0.002; with pictilisib, -0.043; in the test with crizotinib, 0.003; in test [1], -0.001; in the test with duvelisib, -0.021; with gandotinib, 0.039. In addition, the log2 fold change with tozasertib is -0.098; with doramapimod, -0.029; with bafetinib, -0.055; in test [2], -0.018.

In the case of TFCP2 (UniProt Q12800), the log2 fold change in the test with lapatinib was 0.043; in the test with pictilisib, 0.083; with crizotinib, -0.093; in test [1] it was 0; with duvelisib it was -0.016; in the test with gandotinib, 0.098. Further, the log2 fold change with tozasertib is 0.021; with doramapimod it was 0.168; with bafetinib, -0.075; in test [2] it was 0.004.

For the target TTC5 (UniProt Q8N0Z6), the log2 fold change was 0.039 with lapatinib; -0.021 in the test with pictilisib; -0.053 with crizotinib; -0.064 in test [1]; 0.032 with duvelisib; -0.048 with gandotinib. The log2 fold change is 0.076 with tozasertib, 0.007 with doramapimod, -0.052 with bafetinib and 0.04 in [2].

On to TGFBRAP1 (UniProt Q8WUH2), for which the log2 fold change was -0.029 in the test with lapatinib; -0.021 with pictilisib; -0.034 with crizotinib; -0.001 in [1]; -0.03 with duvelisib; -0.138 with gandotinib. The log2 fold change with tozasertib was 0.052; with doramapimod, 0.028; with bafetinib it was -0.056; in test [2] it was -0.007.

As to TCF3 (UniProt P15923), the log2 fold change is 0.014 with lapatinib; 0.014 in the test with pictilisib; 0.066 with crizotinib; -0.042 in [1]; 0.22 (active) with duvelisib; 0.053 with gandotinib. In addition, the log2 fold change was -0.013 in the test with tozasertib, -0.031 with doramapimod, -0.036 with bafetinib and -0.032 in test [2].

In the case of TIMELESS (UniProt Q9UNS1), the log2 fold change with lapatinib was 0.017; with pictilisib, -0.017; with crizotinib, -0.077; in test [1], -0.042; in the test with duvelisib, -0.029; with gandotinib, -0.12. The log2 fold change was -0.026 in the test with tozasertib, -0.02 with doramapimod, -0.082 with bafetinib and 0.032 in [2].

Take TRAPPC9 isoform 2 (UniProt Q96Q05): the log2 fold change with lapatinib was -0.02; in the test with pictilisib, 0.012; with crizotinib it was -0.084; in test [1], -0.053; in the test with duvelisib, -0.038; with gandotinib, -0.037. Moreover, the log2 fold change in the test with tozasertib was 0.037; with doramapimod, 0.029; in the test with bafetinib it was -0.026; in test [2] it was 0.021.

Consider THOC5 (UniProt Q13769), for which the log2 fold change in the test with lapatinib is -0.036; in the test with pictilisib, -0.007; with crizotinib it was -0.011; in [1] it was -0.024; in the test with duvelisib it was -0.009; with gandotinib, -0.021. The log2 fold change was -0.01 in the test with tozasertib, 0.02 with doramapimod, -0.009 with bafetinib and 0.035 in [2].

In the case of TLE3 isoform 4 (UniProt Q04726), the log2 fold change is -0.01 with lapatinib; 0.008 with pictilisib; 0.003 with crizotinib; 0.004 in [1]; -0.015 with duvelisib; 0 with gandotinib. Besides, the log2 fold change with tozasertib was -0.029; with doramapimod, -0.016; with bafetinib, 0.1; in test [2], -0.048.
